A short description of test [1]: inhibitors of TNFa-induced NFkB p65 translocation, primary screen, imaging, HUVEC, MLSMR starter and 10KST1 sets (AID 438).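 Further: compound added about 3h40 before a 20 min TNFalpha stimulation.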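 On inhibition: signal is the nuclear over cytoplasmic p65 intensity ratio per well.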 To be noted: HUVEC TNFa-induced p65 nuclear translocation; cell count: measured here: nuclei count (cytotoxicity indicator), at 2.08 µM; inhibition: at 2 µM, stronger effect = higher value, 0% TNFa-plus-vehicle, 100% no-TNFa wells.
Test [2] in a line: reduction of polyQ htt aggregates in cells – imaging, exon1htt(103Q)mCFP cells, high-content imaging, primary screen (AID 483;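 active means visual image review flags a hit and inhibition of aggregation exceeds 20%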;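 further: compound exposure lasted 3 days before fixation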;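 on nuclei count: percent of the per-plate median nuclei count of sample wells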). The conditions noted are these: exon1htt(103Q)mCFP cell line, aggregate imaging, at 2 µM; inhibition of aggregation: stronger effect = higher value; nuclei count: measured here: cell count, toxicity.
Test [3] can be described thus: endothelial E-selectin expression blockers – imaging, HUVEC, immunofluorescence, MLSMR starter and 10KST1 sets, primary screen (AID 487;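 active means visually confirmed hit in the image check and inhibition above 20%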;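 on inhibition: signal is fraction of cell area covered by stained E-selectin grains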;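 on nuclei count: 100% = median nuclei count of all wells on the same plate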). To be noted: HUVEC TNFalpha-induced E-selectin immunofluorescence imaging, at 2 µM; inhibition: stronger effect = higher value; nuclei count: measured here: cell number, toxicity.
Test [4] deals with Voltage-gated potassium channel subunit beta-2 (Rattus norvegicus) (UniProt P62483). Briefly: inhibitors of rat Kvbeta2 reductase activity – biochemical, NADPH fluorescence, primary screen (AID 622;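 active means fluorescence slope higher than the sample average by over 3 SD, cut at about -0.22 in these data, passing the limit was not always enough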;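 further: slope of raw intensity against log time taken from 70 to 1610 s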). To be noted: recombinant KvBeta, 4-cyanobenzaldehyde reduction, at 10 µM, stronger effect = higher value.
Test [5] shares this target. Briefly: enhancers of rat Kvbeta2 NADPH turnover – biochemical, NADPH fluorescence, primary screen (AID 623;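 active means NADPH fluorescence slope more negative than the mean of all samples by about 3 SD, 99.7% confidence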;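 further: fluorescence intensity change per second fitted from 20 to 320 s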). To be noted: Recombinant KvBeta, NADPH fluorescence decrease slope, 10 min; at 10 µM; stronger effect = lower value.
Test [6] has as its target Alpha-2C adrenergic receptor (Homo sapiens) (UniProt P18825). Description: compounds altering alpha2C-coupled GIRK flux – cell-based, HEK293 alpha2C/GIRK1/2, thallium flux, primary screen (AID 624;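 active means fluorescence slope after compound addition differing from the mean of all screened samples at 99.7% confidence, in either direction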;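 further: slope of fluorescence ratio to pre-addition baseline per second over 15 to 24 s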). The conditions noted are these: thallium flux BTC fluorescence, at 10 µM, actives lie on both sides.
A short description of test [7]: blockers of RIG-like receptor reporter activation – cell-based, Sendai virus stimulus, luciferase, 10K MLSCN set, TLR/RLR signaling modifier project, primary screen (AID 602276;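 active means inhibition at or above 50% at 10 µM; inactive means inhibition below 50%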;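 further: firefly luciferase from ISG56 promoter only with Renilla not read in this screen; 0% = Sendai virus plus DMSO and 100% = medium plus DMSO without virus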). To be noted: HEK293 RL24 IRF3 luciferase reporter, at 10 µM, stronger effect = higher value. For orientation: In a reporter assay the amount or activity of a reporter protein is the signal.
Test [8] in a line: TLR3 IRF3 reporter activation blockers – cell-based, poly I:C stimulus, luciferase, 10K MLSCN set, primary screen (AID 602277;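 active means inhibition of the reporter signal at or above 50%; inactive means inhibition below 50%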). To be noted: HEK293-TLR3 RL24 IRF3 luciferase reporter, at 10 µM, stronger effect = higher value.

14 compounds from PubChem BioAssay can be followed below.

The inhibition is the relative decrease from the control value, in per cent.

The source made the active and inactive calls.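 How the source made its calls, unless noted: active means inhibition above 20% together with a positive visual image hit; inconclusive means visual image hit but inhibition not above 20%; inactive means no visual image hit.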

Sequence of Alpha-2C adrenergic receptor (Homo sapiens) (P18825 whole entry, looked up): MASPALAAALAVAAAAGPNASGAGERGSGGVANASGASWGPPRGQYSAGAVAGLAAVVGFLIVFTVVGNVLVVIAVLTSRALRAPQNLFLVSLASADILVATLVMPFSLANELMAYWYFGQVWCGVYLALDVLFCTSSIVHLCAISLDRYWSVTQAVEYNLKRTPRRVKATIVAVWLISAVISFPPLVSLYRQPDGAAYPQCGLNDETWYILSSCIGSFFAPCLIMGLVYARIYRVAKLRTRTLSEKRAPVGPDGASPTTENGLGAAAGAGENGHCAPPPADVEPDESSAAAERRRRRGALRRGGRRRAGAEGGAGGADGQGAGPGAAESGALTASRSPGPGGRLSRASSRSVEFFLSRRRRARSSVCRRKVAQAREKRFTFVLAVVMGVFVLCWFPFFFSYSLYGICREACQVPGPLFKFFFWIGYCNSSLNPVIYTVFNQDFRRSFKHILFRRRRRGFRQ
Sequence of Voltage-gated potassium channel subunit beta-2 (Rattus norvegicus) (P62483 whole entry, looked up): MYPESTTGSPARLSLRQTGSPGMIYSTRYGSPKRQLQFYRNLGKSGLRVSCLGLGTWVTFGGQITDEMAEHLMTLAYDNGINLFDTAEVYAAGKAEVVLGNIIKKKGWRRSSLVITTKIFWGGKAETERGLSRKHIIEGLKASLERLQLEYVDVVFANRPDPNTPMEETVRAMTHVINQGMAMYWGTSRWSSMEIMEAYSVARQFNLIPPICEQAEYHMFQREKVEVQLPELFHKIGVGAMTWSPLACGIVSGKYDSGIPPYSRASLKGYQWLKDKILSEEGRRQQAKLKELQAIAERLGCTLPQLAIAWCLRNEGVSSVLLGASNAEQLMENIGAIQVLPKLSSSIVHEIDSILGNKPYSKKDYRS

On to `O=C1CCc2cc(S(=O)(=O)N3CCC(C(=O)Nc4nccs4)CC3)ccc2N1`, for which, in test [1], the cell count worked out at 821. The inhibition was 3.9% (inactive) in test [1], -38.5% (inactive) in test [3], 18.5% (inactive) in test [7] and 28.2% (inactive) in test [8]. In test [2], the inhibition of aggregation is -29.1% (inactive). The nuclei count in test [2] was 105%; in test [3] it was 102%. Also, the fluorescence slope in test [4] was -0.593 (inactive). For the same compound, the NADPH fluorescence slope in test [5] was -4.4e-05 (inactive). The slope in test [6] was 0.00714 (inactive).
For the compound `Cc1ccccc1OCC(O)CN` (centres undefined), the cell count in test [1] is 298. In addition, the inhibition was 15.6% (inactive) in test [1], 14.2% (inactive) in test [3], -20.3% (inactive) in test [7] and -17.4% (inactive) in test [8]. In test [2], the inhibition of aggregation was 32.2% (active). The results for the nuclei count in test [2] and in test [3] were 104% and 95.6%, respectively. Besides, the fluorescence slope in test [4] is -0.542 (inactive). For the same compound, the NADPH fluorescence slope in test [5] is 1.7e-05 (inactive). The slope in test [6] is 0.00273 (inactive).
As for `CCOc1cccc(/C(O)=C2/C(=O)C(=O)N(CCN3CCOCC3)C2c2cccnc2)c1` (centres undefined), the cell count in test [1] was 733. Further, the inhibition was -1.1% (inactive) in test [1], -18.1% (inactive) in test [3], 14.8% (inactive) in test [7] and 28.3% (inactive) in test [8]. For the same compound, in test [2], the inhibition of aggregation was -4.6% (inactive). Also, the nuclei count in test [2] is 104%; in test [3], 97.6%. For the same compound, the fluorescence slope in test [4] was -0.421 (inactive). For the same compound, in test [5], the NADPH fluorescence slope was -5e-05 (inactive). Moreover, the slope in test [6] is 0.00281 (inactive).
On to `C/C=C(\CS(=O)(=O)c1ccccc1)S(=O)(=O)c1ccccc1`, for which, in test [1], the cell count came out at 167. In addition, the inhibition in test [1] is 2.2% (inactive); in test [3], -49.3% (inactive); in test [7] it was 19.1% (inactive); in test [8], 21.9% (inactive). The inhibition of aggregation in test [2] is 9.7% (inactive). Further, the nuclei count in test [2] is 101%; in test [3], 73%. Further, the fluorescence slope in test [4] was -0.508 (inactive). Further, in test [5], the NADPH fluorescence slope is -1.7e-05 (inactive). The slope in test [6] is 0.00524 (inactive).
On to `Cc1sc(NC(=O)CSc2nnc(COc3ccccc3)n2C)c(C#N)c1C`, for which the cell count in test [1] worked out at 602. Also, the inhibition in test [1] is 2.2% (inactive); in test [3] it was -77.2% (inactive); in test [7], -3.28% (inactive); in test [8], -13.7% (inactive). Moreover, the inhibition of aggregation in test [2] is 15.6% (inactive). Further, the values for the nuclei count in test [2] and in test [3] were 93.8% and 113%, respectively. Moreover, in test [4], the fluorescence slope was -0.335 (inactive). For the same compound, the NADPH fluorescence slope in test [5] is 5.1e-06 (inactive). Moreover, the slope in test [6] is 0.00494 (inactive).
On to `COCC(=O)N(c1ccc(C(C)C)cc1)C1C=CS(=O)(=O)C1` (centres undefined), for which the cell count in test [1] came out at 691. Also, the inhibition in test [1] was -23.8% (inactive); in test [3], -55.5% (inactive); in test [7], 7.64% (inactive); in test [8], 28.1% (inactive). The inhibition of aggregation in test [2] is 20.8% (inactive). Moreover, the results for the nuclei count in test [2] and in test [3] were 129% and 103%, respectively. The fluorescence slope in test [4] is -0.314 (inactive). In addition, the NADPH fluorescence slope in test [5] is -7.6e-06 (inactive). Further, in test [6], the slope was 0.00672 (inactive).
With `CCCCOCCCNC(=O)c1cccs1`, the cell count in test [1] was 471. For the same compound, the inhibition in test [1] was 4.5% (inactive); in test [3], -392% (inactive); in test [7], 5.11% (inactive); in test [8] it was 25.1% (inactive). The inhibition of aggregation in test [2] was -4.3% (inactive). In addition, the nuclei count in test [2] is 103%; in test [3] it was 139%. For the same compound, the fluorescence slope in test [4] is -0.443 (inactive). In test [5], the NADPH fluorescence slope is -2.3e-05 (inactive). In addition, the slope in test [6] was 0.00349 (inactive).
Turning to `Cc1noc(C)c1COC(=O)c1ccccc1Oc1ccccc1`, the cell count in test [1] was found to be 583. The inhibition in test [1] is -25.6% (inactive); in test [3], -22.7% (inactive); in test [7], 4.67% (inactive); in test [8], 22.4% (inactive). Moreover, the inhibition of aggregation in test [2] was -12% (inactive). Also, the values for the nuclei count in test [2] and in test [3] were 106% and 146%, respectively. Also, the fluorescence slope in test [4] is -0.627 (inactive). Moreover, in test [5], the NADPH fluorescence slope was -3.8e-07 (inactive). The slope in test [6] was 0.00533 (inactive).
As for `c1ccc2c(c1)c1c3n2CCNC3CCC1` (centres undefined), the cell count in test [1] came to 663. Besides, the inhibition is -11.5% (inactive) in test [1], -119% (inactive) in test [3], 15.3% (inactive) in test [7] and 14% (inactive) in test [8]. Further, the inhibition of aggregation in test [2] is -9.5% (inactive). Moreover, the nuclei count in test [2] was 103%; in test [3], 102%. In addition, the fluorescence slope in test [4] was -0.364 (inactive). The NADPH fluorescence slope in test [5] was -2e-05 (inactive). Moreover, in test [6], the slope was 0.00436 (inactive).
As to `Cc1cc(C)c(NC(=O)CSc2nnc(-c3ccncc3)n2Cc2ccco2)c(C)c1`, the cell count in test [1] came out at 412. Further, the inhibition in test [1] is -5% (inactive); in test [3], -107% (inactive); in test [7], 5.1% (inactive); in test [8], 10.2% (inactive). In addition, the inhibition of aggregation in test [2] was -19.2% (inactive). Besides, the nuclei count in test [2] is 111%; in test [3] it was 113%. In addition, in test [4], the fluorescence slope was -0.335 (inactive). Further, the NADPH fluorescence slope in test [5] was -3.5e-05 (inactive). In addition, the slope in test [6] is 0.00447 (inactive).
Turning to `CCc1ccccc1NC(=O)CSc1ncn[nH]1`, the cell count in test [1] is 306. Besides, the inhibition in test [1] was 9% (inactive); in test [3], 40% (inactive); in test [7], 1.64% (inactive); in test [8] it was 32.7% (inactive). Further, in test [2], the inhibition of aggregation was -8.6% (inactive). Also, the nuclei count amounted to 101% in test [2] and 102% in test [3]. Besides, the fluorescence slope in test [4] is -0.397 (inactive). In addition, the NADPH fluorescence slope in test [5] is -1.9e-06 (inactive). For the same compound, the slope in test [6] was 0.00367 (inactive).
Turning to `CC(CCc1ccco1)NC(=O)Cn1ncc2c1-c1ccccc1OC2` (centres undefined), the cell count in test [1] came to 762. For the same compound, the inhibition is -3.2% (inactive) in test [1], 0.8% (inactive) in test [3], -1.38% (inactive) in test [7] and 11.2% (inactive) in test [8]. For the same compound, the inhibition of aggregation in test [2] is -17.9% (inactive). Moreover, the nuclei count came out at 126% in test [2] and 120% in test [3]. Also, the fluorescence slope in test [4] is -0.539 (inactive). Moreover, in test [5], the NADPH fluorescence slope is -1.5e-05 (inactive). The slope in test [6] was 0.00662 (inactive).
`N#Cc1cc2c(nc1SCC(=O)N1CCCCC1)CCCC2`: the cell count in test [1] worked out at 220. Moreover, the inhibition was 5.5% (inactive) in test [1], -46% (inactive) in test [3], -26.1% (inactive) in test [7] and -20.2% (inactive) in test [8]. In test [2], the inhibition of aggregation is 0.1% (inactive). Also, the nuclei count turned out to be 90.1% in test [2] and 98.7% in test [3]. Also, the fluorescence slope in test [4] was -0.473 (inactive). In addition, the NADPH fluorescence slope in test [5] was 4.2e-05 (inactive). In addition, the slope in test [6] was 0.00388 (inactive).
Take `CC(=O)NCCOc1cccc(OCCNC(C)=O)c1`: the cell count in test [1] amounted to 369. The inhibition in test [1] was 2.8% (inactive); in test [3] it was -22.5% (inactive); in test [7], -7.84% (inactive); in test [8], -11.9% (inactive). The inhibition of aggregation in test [2] was 6.8% (inactive). Further, the nuclei count in test [2] was determined as 103%; in test [3] it was 117%. The fluorescence slope in test [4] was -0.432 (inactive). For the same compound, the NADPH fluorescence slope in test [5] was 4e-05 (inactive). The slope in test [6] was 0.00674 (inactive).
